# Laboratory results as given in PubChem BioAssay.
# Calls of active or inactive are those of the source.
# Columns and labels:
# [1] = tested on: PRMT1 (protein arginine N-methyltransferase 1); test: PRMT1 binders on small-molecule microarrays, primary screen, biochemical, small-molecule microarray, 635 nm fluorescence (AID 1088); conditions: small-molecule microarray binding, higher = more signal;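 further: binding of Prmt1 protein to compounds spotted on small-molecule microarray slides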
# [2] = yeast growth modulation, basal conditions, primary screen, YJM789 clinical isolate, OD600, 24 h (AID 1089);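 further: growth of clinical yeast isolate S. cerevisiae YJM 789 seeded 1000 cells per well; test concentration not given here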; conditions: S. cerevisiae YJM789 growth, higher = more signal, called active from +8 up or from −8 down
# [3] = fission yeast growth modulation, primary screen, strain 972, OD600, 24 h, no modulator (AID 1090);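 further: basal condition with compound alone and no growth modifier present; test concentration not given here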; conditions: S. pombe 972 growth, higher = more signal, called active from +8 up or from −8 down
# [4] = S. cerevisiae growth modulation with rapamycin, primary screen, strain BY4716, OD600, 96 h (AID 1091); conditions: higher = more signal, called active from +8 up or from −8 down; further: test concentration not given here
# [5] = target: Torsin-1A-interacting protein 2 (Homo sapiens) (UniProt Q8NFQ8); test: LULL1 binders on small-molecule microarray, primary screen, cell lysate, human LULL1 lysate, 635/667 nm fluorescence (AID 1092); conditions: hLULL1 lysate binding, 635 nm fluorescence, higher = more signal;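 further: probe is lysate of COS7 cells overexpressing human LULL1; score merges per-feature 667 nm fluorescence with signal-to-noise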
# [6] = E. coli growth modulation, two-sided OD650, primary screen, E. coli filamentation project, strain DRC41, 24 h (AID 1093); conditions: OD650, 24 h, higher = more signal, called active from +8 up or from −8 down;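 further: MC1000 strain lacking acrAB efflux and sulA so SOS filamentation is blocked; test concentration not given here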
# [7] = small-molecule microarray binders of probe aLefty2, primary screen, biochemical, biotinylated probe, 635/667 nm fluorescence (AID 1094); conditions: higher = more signal;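 further: score merges spot fluorescence near 667 nm with spot signal-to-noise ratio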
# [8] = tested on: Noggin (protein binding on small-molecule microarray); test: Noggin binders on small-molecule microarray, primary screen, biochemical, 635/667 nm fluorescence (AID 1095); conditions: 635 nm fluorescence, higher = more signal;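 further: score merges 667 nm feature fluorescence with signal to noise over triplicate slides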
# [9] = target: Neurogenic locus notch homolog protein 3 (Homo sapiens) (UniProt Q9UM47); test: NOTCH3 binders on small-molecule microarray, primary screen, biochemical, 635/667 nm fluorescence (AID 1096); conditions: NOTCH3 binding, 635 nm fluorescence, higher = more signal
# [10] = small-molecule microarray binders of probe aEGFR, primary screen, biochemical, biotinylated probe, 635/667 nm fluorescence (AID 1097); conditions: higher = more signal;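 further: probe is a biotinylated anti-EGFR antibody binding compounds printed on slides; score combines fluorescence near 667 nm and signal to noise of each spot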
# [11] = tested on: Plasmodium falciparum Sir2 (PF13_0152, Sir2A); test: pfSir2 binders on small-molecule microarrays, primary screen, biochemical, small-molecule microarray, 635 nm fluorescence (AID 1098); conditions: small-molecule microarray binding, fluorescence 635 nm; higher = more signal;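 further: score merges spot fluorescence intensity with its signal-to-noise ratio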
# [12] = small-molecule microarray binders of probe aDKK1, primary screen, biochemical, biotinylated probe, 635/667 nm fluorescence (AID 1099); conditions: higher = more signal;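 further: score merges 667nm spot fluorescence with signal to noise across triplicate slides; reference of the scale not given here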
# [13] = small-molecule microarray binders of probe aCHRDL2, primary screen, biochemical, biotinylated probe, 635/667 nm fluorescence (AID 1100); conditions: higher = more signal
# [14] = splicing luciferase reporter signal modulators, primary screen, spliceosome inhibition project, cell-based, HEK293, splice +/- reporter (AID 1101); conditions: luminescence, 24 h, higher = more signal, called active from +8 up or from −8 down;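 further: HEK293 cells carrying a splicing-competent luciferase reporter gene; test concentration not given here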
# [15] = target: Fibroblast growth factor 10 (Homo sapiens) (UniProt O15520); test: FGF10 binders on small-molecule microarrays, primary screen, biochemical, small-molecule microarray, 635 nm fluorescence (AID 1102); conditions: FGF10 binding, fluorescence 635 nm, higher = more signal
# [16] = tested on: glycogen synthase kinase-3 (GSK3A per assay name; protocol says GSK3B); test: GSK3 binders on small-molecule microarrays, primary screen, biochemical, small-molecule microarray, 635 nm fluorescence, GSK3A (AID 1103); conditions: small-molecule microarray binding, fluorescence 635 nm; higher = more signal; further: the record names both GSK3A and GSK3B
# [17] = target: Epidermal growth factor receptor (Homo sapiens) (UniProt P00533); test: EGFR binders on small-molecule microarrays, primary screen, biochemical, small-molecule microarray, 635 nm fluorescence (AID 1104); conditions: EGFR binding, higher = more signal;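 further: score merges 667 nm emission intensity with spot signal to noise over triplicate slides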
# [18] = target: Follistatin-related protein 3 (Homo sapiens) (UniProt O95633); test: FSTL3 binders on small-molecule microarrays, primary screen, biochemical, small-molecule microarray, 635 nm fluorescence (AID 1105); conditions: FSTL3 binding, higher = more signal;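 further: score merges emission near 667 nm and signal to noise per printed spot across three slides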
# [19] = target: Dickkopf-related protein 1 (Homo sapiens) (UniProt O94907); test: DKK1 binders on small-molecule microarrays, primary screen, biochemical, small-molecule microarray, 635 nm fluorescence scan (AID 1106); conditions: DKK1 binding, higher = more signal;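 further: score merges emission near 667 nm with signal to noise over three replicate slides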
# [20] = tested on: Inhibin beta A chain (activin A); test: INHBA (activin A) binders on microarrays, primary screen, biochemical, small-molecule microarray, 635 nm fluorescence scan (AID 1107); conditions: small-molecule microarray binding, higher = more signal;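 further: mouse activin A protein probed at 4.33 µg/mL on printed slides; score merges bound-protein fluorescence near 667 nm with spot signal-to-noise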
# Chain of Fibroblast growth factor 10 (Homo sapiens) (O15520 whole entry, looked up): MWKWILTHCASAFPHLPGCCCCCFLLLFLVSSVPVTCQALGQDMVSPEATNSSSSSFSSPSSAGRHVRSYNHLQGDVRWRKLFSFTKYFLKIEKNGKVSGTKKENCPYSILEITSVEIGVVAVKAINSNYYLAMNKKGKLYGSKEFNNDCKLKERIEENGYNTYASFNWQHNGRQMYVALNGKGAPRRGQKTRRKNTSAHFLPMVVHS
# Chain of Dickkopf-related protein 1 (Homo sapiens) (O94907 whole entry, looked up): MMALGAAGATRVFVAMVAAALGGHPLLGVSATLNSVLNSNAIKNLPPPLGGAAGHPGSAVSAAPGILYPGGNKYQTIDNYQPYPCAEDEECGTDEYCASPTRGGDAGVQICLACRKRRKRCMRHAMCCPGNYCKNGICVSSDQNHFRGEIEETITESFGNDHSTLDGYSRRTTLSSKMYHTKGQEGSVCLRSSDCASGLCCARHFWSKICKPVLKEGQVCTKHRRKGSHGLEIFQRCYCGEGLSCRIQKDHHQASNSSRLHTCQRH
# Chain of Neurogenic locus notch homolog protein 3 (Homo sapiens) (Q9UM47 whole entry, looked up): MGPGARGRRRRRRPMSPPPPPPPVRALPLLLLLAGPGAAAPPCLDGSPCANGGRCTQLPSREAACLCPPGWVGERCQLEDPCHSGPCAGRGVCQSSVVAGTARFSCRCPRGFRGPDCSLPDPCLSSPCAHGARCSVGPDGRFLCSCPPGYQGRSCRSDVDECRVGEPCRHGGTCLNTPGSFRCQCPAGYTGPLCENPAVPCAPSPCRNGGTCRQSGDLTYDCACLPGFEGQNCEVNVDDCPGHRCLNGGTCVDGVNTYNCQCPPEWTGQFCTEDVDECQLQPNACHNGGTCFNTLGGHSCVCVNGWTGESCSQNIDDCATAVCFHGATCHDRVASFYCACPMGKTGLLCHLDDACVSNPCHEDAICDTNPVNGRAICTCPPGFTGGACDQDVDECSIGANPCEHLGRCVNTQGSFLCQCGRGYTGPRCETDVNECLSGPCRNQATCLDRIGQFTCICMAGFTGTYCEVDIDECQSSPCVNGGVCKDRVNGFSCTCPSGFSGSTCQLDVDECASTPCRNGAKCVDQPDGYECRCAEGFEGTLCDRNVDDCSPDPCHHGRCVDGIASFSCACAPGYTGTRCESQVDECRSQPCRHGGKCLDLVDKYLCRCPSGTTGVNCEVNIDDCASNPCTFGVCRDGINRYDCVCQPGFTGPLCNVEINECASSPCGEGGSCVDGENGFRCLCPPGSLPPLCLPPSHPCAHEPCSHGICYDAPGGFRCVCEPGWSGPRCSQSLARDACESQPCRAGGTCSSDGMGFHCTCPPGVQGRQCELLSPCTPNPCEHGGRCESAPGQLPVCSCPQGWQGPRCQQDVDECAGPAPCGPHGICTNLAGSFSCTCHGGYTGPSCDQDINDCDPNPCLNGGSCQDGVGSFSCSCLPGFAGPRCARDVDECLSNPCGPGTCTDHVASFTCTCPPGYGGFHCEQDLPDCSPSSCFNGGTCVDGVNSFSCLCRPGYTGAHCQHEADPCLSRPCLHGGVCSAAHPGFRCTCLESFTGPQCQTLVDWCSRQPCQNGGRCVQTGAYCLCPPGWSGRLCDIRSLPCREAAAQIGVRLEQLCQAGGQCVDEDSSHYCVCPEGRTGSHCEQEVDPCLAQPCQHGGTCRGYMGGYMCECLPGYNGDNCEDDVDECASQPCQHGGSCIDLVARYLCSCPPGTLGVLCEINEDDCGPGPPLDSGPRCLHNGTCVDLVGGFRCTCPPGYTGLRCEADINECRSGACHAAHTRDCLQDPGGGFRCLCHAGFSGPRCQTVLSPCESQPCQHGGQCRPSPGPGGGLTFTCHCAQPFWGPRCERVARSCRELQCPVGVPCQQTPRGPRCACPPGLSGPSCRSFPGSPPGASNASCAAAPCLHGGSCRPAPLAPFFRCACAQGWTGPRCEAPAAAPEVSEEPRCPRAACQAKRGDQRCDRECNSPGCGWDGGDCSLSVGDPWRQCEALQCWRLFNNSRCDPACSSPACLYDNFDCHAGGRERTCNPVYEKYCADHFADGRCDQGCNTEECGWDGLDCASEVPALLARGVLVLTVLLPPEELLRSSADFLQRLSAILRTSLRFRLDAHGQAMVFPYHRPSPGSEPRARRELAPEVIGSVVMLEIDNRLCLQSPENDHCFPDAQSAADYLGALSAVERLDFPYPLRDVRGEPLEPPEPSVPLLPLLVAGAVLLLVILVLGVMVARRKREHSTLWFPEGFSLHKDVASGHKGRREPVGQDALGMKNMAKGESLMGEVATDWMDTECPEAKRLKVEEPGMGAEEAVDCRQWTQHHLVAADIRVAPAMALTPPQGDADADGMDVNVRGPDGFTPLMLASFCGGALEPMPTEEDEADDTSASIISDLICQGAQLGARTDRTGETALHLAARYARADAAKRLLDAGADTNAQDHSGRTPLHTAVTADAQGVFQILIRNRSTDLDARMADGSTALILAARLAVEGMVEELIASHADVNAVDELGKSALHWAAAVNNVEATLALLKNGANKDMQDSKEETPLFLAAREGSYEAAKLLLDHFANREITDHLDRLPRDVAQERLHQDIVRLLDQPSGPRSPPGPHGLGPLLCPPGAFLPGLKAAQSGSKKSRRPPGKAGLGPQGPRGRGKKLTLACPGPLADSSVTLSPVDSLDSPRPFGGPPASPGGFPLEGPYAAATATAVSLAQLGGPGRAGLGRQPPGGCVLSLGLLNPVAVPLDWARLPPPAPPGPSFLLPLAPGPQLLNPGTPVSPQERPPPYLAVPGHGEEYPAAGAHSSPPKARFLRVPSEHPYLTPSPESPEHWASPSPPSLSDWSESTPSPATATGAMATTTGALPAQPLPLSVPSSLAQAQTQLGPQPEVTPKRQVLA
# Chain of Torsin-1A-interacting protein 2 (Homo sapiens) (Q8NFQ8 whole entry, looked up): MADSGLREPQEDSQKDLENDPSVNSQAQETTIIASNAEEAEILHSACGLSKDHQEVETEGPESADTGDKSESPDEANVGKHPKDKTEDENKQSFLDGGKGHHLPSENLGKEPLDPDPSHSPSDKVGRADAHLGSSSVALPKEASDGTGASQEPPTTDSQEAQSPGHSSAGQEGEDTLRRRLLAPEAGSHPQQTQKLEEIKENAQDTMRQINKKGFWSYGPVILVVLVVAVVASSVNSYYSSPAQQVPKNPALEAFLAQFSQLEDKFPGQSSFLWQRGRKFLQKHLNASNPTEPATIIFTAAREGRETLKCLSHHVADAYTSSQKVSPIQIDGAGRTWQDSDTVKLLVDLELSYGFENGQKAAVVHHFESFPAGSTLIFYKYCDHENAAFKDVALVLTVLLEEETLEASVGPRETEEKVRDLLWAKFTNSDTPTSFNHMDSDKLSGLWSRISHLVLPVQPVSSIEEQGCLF
# Chain of Epidermal growth factor receptor (Homo sapiens) (P00533 whole entry, looked up): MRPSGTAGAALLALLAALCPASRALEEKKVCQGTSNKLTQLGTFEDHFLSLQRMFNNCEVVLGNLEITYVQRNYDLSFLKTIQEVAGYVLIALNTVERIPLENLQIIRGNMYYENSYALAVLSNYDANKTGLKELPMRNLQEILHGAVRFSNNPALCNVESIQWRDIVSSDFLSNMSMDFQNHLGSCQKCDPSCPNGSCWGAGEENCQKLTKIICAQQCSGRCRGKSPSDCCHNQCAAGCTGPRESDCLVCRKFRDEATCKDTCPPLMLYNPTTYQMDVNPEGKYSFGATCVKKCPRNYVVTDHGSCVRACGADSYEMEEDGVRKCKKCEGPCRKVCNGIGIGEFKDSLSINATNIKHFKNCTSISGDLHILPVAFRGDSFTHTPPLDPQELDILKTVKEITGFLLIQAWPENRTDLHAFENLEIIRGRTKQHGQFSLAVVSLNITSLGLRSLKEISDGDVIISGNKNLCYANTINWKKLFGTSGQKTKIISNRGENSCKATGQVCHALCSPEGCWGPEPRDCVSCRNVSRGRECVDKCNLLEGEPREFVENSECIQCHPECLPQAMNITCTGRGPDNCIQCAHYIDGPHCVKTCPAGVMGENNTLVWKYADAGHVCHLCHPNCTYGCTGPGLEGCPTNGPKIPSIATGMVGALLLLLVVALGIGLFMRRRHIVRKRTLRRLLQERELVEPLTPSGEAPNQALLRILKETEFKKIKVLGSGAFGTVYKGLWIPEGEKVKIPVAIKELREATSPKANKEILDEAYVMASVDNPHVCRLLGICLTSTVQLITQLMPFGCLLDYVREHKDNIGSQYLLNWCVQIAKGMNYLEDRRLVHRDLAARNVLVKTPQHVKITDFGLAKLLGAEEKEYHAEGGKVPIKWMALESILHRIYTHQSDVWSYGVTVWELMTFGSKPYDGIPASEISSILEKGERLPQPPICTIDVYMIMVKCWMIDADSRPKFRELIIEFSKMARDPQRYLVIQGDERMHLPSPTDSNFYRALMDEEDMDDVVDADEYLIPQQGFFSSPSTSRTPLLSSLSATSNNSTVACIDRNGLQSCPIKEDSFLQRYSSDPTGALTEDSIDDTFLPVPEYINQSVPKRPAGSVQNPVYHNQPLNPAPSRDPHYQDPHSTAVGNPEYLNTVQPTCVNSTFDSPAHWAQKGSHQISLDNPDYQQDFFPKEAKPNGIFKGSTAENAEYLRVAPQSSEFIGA
# Chain of Follistatin-related protein 3 (Homo sapiens) (O95633 whole entry, looked up): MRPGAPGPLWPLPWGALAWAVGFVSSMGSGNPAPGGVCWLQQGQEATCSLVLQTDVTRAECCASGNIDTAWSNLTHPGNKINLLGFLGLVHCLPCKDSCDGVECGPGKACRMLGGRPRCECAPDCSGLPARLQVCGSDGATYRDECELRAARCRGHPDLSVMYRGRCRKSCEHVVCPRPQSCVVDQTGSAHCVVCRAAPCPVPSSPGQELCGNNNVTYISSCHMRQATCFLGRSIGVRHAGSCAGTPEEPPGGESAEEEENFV
SMILES,composite z-score [1],z-score [2],z-score [3],z-score [4],composite z-score [5],z-score [6],composite z-score [7],composite z-score [8],composite z-score [9],composite z-score [10],composite z-score [11],composite z-score [12],composite z-score [13],z-score [14],composite z-score [15],composite z-score [16],composite z-score [17],composite z-score [18],composite z-score [19],composite z-score [20]
C=C(COC)C(=O)CC[C@H](OC(=O)c1cccnc1)c1ccc(CO)o1,1.33,-1.26 (inactive),-0.292 (inactive),-0.35 (inactive),0.103,-0.252 (inactive),-0.132,1.1,1.02,-0.0313,1.44,-0.424,-0.686,0.591 (inactive),0.905,0.596,0.393,1.3,1.42,0.488
COc1ccc(C(O)C2C=CC3C(=O)N(c4ccccc4)C(=O)C3N2Nc2ccccc2)cc1 (stereo not given),1.53,0.219 (inactive),-0.24 (inactive),0.211 (inactive),3.6,-0.701 (inactive),0.191,0.505,1.05,-0.0382,0.97,-0.0903,0.637,1.68 (inactive),1.31,0.592,0.199,1.37,-0.0198,1.04
COc1cc(C(O)C2C=CC3C(=O)N(Cc4ccccc4)C(=O)C3N2n2cnnc2)cc(OC)c1OC (stereo not given),0.932,-1.3 (inactive),-0.519 (inactive),-1.22 (inactive),1.36,0.582 (inactive),0.327,-0.127,0.626,0.298,0.146,0.71,0.865,-0.696 (inactive),0.571,0.389,0.489,0.16,0.134,1.23
CCCNC(=O)[C@@]1(C)c2ccccc2C(=O)N(Cc2ccccc2)[C@H]1c1ccc(CO)cc1,1.54,-0.864 (inactive),-1.08 (inactive),-0.871 (inactive),2.76,1.32 (inactive),0.0844,-1.1,-0.127,-0.094,0.956,0.74,0.963,1.34 (inactive),0.391,-0.136,-1.54,-0.487,-0.766,-0.765
COCCOC(=O)N1C(=O)[C@@]2(c3cc(C#CCC(C(=O)OC)C(=O)OC)ccc31)[C@H](C(=O)NC[C@H](O)c1ccccc1)[C@H]1C(=O)O[C@H](c3ccccc3)[C@H](c3ccccc3)N1[C@@H]2c1ccc(O)cc1,1.36,1.05 (inactive),1.37 (inactive),0.174 (inactive),2.78,-0.377 (inactive),-0.0845,-1.08,0.687,-0.0828,1.17,-0.0319,0.521,0.556 (inactive),0.923,1.22,-0.239,0.186,-0.224,-0.29
CC(C)C(=C=CC[C@@H](O)c1cccc(OCCO)c1)C[C@@H](O)c1ccccn1,0.504,-0.282 (inactive),-0.361 (inactive),-0.419 (inactive),1.26,0.379 (inactive),-0.283,0.38,0.603,-0.161,0.862,-0.261,-0.315,0.111 (inactive),0.285,-0.366,-0.604,0.0146,0.0852,0.139
COc1ccc(C#Cc2ccc3c(c2)[C@]2(C(=O)N3)[C@H](c3ccc(OCCO)cc3)N3[C@H](c4ccccc4)[C@H](c4ccccc4)OC(=O)[C@H]3[C@@H]2C(=O)N2CCc3cc(OC)c(OC)cc3C2)cc1,1.55,2.27 (inactive),1.94 (inactive),4.57 (inactive),2.81,0.0933 (inactive),-0.209,0.784,1.12,0.481,1.38,1.5,0.185,-0.517 (inactive),1.23,1.28,0.871,1.01,1.28,-0.258
O=C1OCC=C[C@H]2OC34C=CCN(c5ccc6ccccc6c5)C(=O)[C@H]3N(CCCCCO)C(=O)[C@@H]4[C@@H]12 (stereo not given in full),-0.6,-0.594 (inactive),-0.955 (inactive),-0.515 (inactive),3.68,0.198 (inactive),0.306,-1.65,-1.04,-0.177,1.88,0.07,0.878,-0.57 (inactive),-1.17,-1.55,-1.44,-1.56,-1.41,-0.255
CCCCNC(=O)c1ccc(C#C[Si](C(C)C)(C(C)C)C(C)C)c(OC(C)=O)c1,0.613,-0.272 (inactive),-1.61 (inactive),0.645 (inactive),0.765,-0.423 (inactive),-0.0916,0.926,1.05,-0.0208,0.28,-0.0188,-0.539,-0.831 (inactive),0.832,0.807,1.36,1.49,0.784,1.59
